In the library only some 2% were active in any assay of this set; here they are far more common.
NOD2-RIPK2 inh – NOD2-RIPK2 protein interaction inhibition. O43353. 360,000 tested, 0.38% active. CHO BLA complementation NOD2-RIPK2, CCF4 ratio. inhibition, % at 4.98 µM; in the data active = inhibition above about 21%;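 also: 0% = vehicle only and 100% = reference blocker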
Beta2AR agonist – activates human beta-2 adrenergic receptor causing internalization | P07550 | Am2.2-beta2AR cells, FAP receptor internalization, flow cytometry | 340,000 tested, 0.43% active | AID 504454 | response, % (no concentration beside the values);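 active = response above a set limit, near 3 SD of response in nonfluorescent compounds, cut at about 42% in these data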
ABHD5 PLIN5 PPI – blocks binding of human ABHD5 to perilipin-5. 360,000 tested, 0.78% active. Q00G26+Q8WTS1. inhibition, % at 4 µM. Split G. princeps luciferase complementation, luminescence, 4 h;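 active = inhibition above the mean inhibition across every tested compound plus 3 SD, cut at about 22% in these data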;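 also: 0% = DMSO only wells and the 100% control is not disclosed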
Granule exo inh – blocks lytic granule exocytosis. 360,000 tested, 0.66% active. TALL-104 LAMP-1 surface exposure, flow cytometry; cells stimulated with thapsigargin and PMA. inhibition, % at 10 µM;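 active = inhibition above about 55%, limit read from the data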
TLR4 MyD88 comp – inhibitors of human TLR4-MyD88 binding | O00206+Q99836 | HeLa CL3-4 TLR4/MyD88 BLA complementation, FRET ratio | inhibition, % at 8.4 µM | 200,000 tested, 0.18% active; in the data active = inhibition above about 25%;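 also: 0% = vehicle and 100% = reference inhibitor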
TLR9-MyD88 inh – blocks human TLR9 binding to MyD88 | CHO BLA complementation TLR9-MyD88, CCF4 FRET ratio | inhibition, % at 4.98 µM | Q9NR96+Q99836 | 340,000 tested, 0.21% active | AID 504734;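 active = inhibition above the mean over all tested compounds plus 3 SD, cut at about 21% in these data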;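 also: 0% = DMSO only wells and 100% = clavulanate BLA inhibitor control wells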
ABHD5-PLIN5 conf – confirmation of human ABHD5-PLIN5 interaction inhibitors | inhibition, % at 4 µM | 2,200 tested, 67% active | shares compounds with ABHD5 PLIN5 PPI | biochemical ABHD5-PLIN5 interaction, luminescence; in the data active = inhibition above about 23%;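 also: 0% = DMSO vehicle wells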
HNF4 split-luc – active in HNF4 split-luciferase counter-screen for ABHD5-PLIN5 inhibitors; shares compounds with ABHD5 PLIN5 PPI; 2,200 tested, 77% active; inhibition, % at 4 µM; HNF4 dimerization, luminescence, biochemical;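 active = mean inhibition across replicate wells exceeding the computed hit threshold, cut at about 13% in these data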;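 also: light from luciferase halves that rejoin when HNF4 fusion proteins dimerize; 0% = DMSO only wells and the 100% control is not given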
Target sequence (P41235 whole entry, looked up, the tested form may be a part): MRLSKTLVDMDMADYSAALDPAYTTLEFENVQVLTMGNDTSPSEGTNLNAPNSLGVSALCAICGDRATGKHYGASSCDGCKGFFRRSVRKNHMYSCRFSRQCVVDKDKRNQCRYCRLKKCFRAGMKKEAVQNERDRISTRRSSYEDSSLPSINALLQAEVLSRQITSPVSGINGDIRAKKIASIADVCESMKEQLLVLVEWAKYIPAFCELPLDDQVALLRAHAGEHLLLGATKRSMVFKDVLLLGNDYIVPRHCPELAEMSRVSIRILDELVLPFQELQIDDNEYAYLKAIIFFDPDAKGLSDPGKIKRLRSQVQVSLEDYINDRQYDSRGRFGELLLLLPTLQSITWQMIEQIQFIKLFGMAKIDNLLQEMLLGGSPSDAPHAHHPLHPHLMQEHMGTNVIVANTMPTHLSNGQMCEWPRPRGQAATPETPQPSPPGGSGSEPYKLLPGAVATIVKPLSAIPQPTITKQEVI
Active calls of the source: *; nt = not tested or not shown.

SMILES | NOD2-RIPK2 inh | Beta2AR agonist | ABHD5 PLIN5 PPI | Granule exo inh | TLR4 MyD88 comp | TLR9-MyD88 inh | ABHD5-PLIN5 conf | HNF4 split-luc
COc1ccc(NC(=O)C(c2ccc(C#N)cc2)n2c(=O)c(-c3ccco3)nc3ccccc32)cc1 (configuration not stated) | 3 | nt | 24* | 13 | nt | nt | 22* | 1
O=C(Cc1cccc(NC(=O)C2CCCN(C(=O)CCc3ccccc3)C2)c1)Nc1cccc(C(=O)N2CCCCC2)c1 (configuration not stated) | -2 | 3 | -9 | -2 | nt | -9 | nt | nt
CN1C(=O)N(CC(=O)c2ccc3c(c2)OCO3)C(=O)C12CCCCC2 | 0 | nt | -2 | -2 | nt | 3 | nt | nt
COC(=O)[C@@H]1ON2OCC(C)=C3CCCC[C@@]32[C@H]1C(=O)OC | 1 | nt | -3 | 2 | nt | nt | nt | nt
COC(=O)[C@@]1(Cc2ccc(OC)cc2)[C@@H]2C(=CC(=O)[C@H]2CC(=O)C(=O)N2CCCC2)CN1C(=O)c1ccccc1 | 5 | 17 | 33* | -5 | -8 | -8 | 63* | 49*
COc1ccc(CN2CCC3CC2c2cc(-c4cccc(C)c4)ccc23)cc1 (configuration not stated) | -14 | 8 | 4 | 16 | nt | 1 | nt | nt
OC(CNCC1CCCO1)Cn1c2ccc(Cl)cc2c2cc(Cl)ccc21 (configuration not stated) | 8 | 33 | 35* | 54 | -4 | -8 | 13 | 8
CCCCCCCCNS(=O)(=O)CCNCc1ccco1 | -15 | -7 | -7 | 0 | nt | 3 | nt | nt
CCC(=O)Nc1ccc(/C=C(\C(C)=O)C(=O)c2ccccc2)cc1 | 9 | -3 | 28* | 20 | nt | -6 | 44* | 51*
CC1=CC(C)(C)Nc2ccc(OC(=O)CCN3C(=O)c4ccccc4C3=O)cc21 | 17 | -28 | 75* | 54 | 2 | 2 | 86* | 90*
CCOc1ccc(C(=O)NC2C(=O)N3C(C(=O)O)=C(COC(C)=O)CSC23)cc1OCC (configuration not stated) | -2 | 5 | 32* | -4 | nt | -4 | 11 | 29*
COc1ccc(/C=C/C(=O)c2ccncc2)c2ccccc12 | 1 | 18 | 56* | 2 | 2 | 3 | 84* | 79*
Cc1ccccc1CC(=O)N1CCC(CCC(=O)NC2CC2)CC1 | 5 | nt | -2 | -4 | nt | -6 | nt | nt
OC1CC2CCC(C1)N2CCCN1c2ccccc2Sc2ccc(Cl)cc21 (configuration not stated) | -5 | 30 | 27* | 4 | nt | 4 | 18 | 16*
CC(N)=Nc1ccc([N+](=O)[O-])cc1 | 1 | -8 | -3 | 1 | -27 | 0 | nt | nt
Cc1ccc(F)cc1C(=O)N1CCCCC1c1cc(C(=O)NC(C)C)no1 (configuration not stated) | -4 | nt | 3 | 0 | nt | nt | nt | nt
C[C@H](CO)N1C[C@H](C)[C@H](CN(C)C(=O)c2ccccc2F)Oc2ncc(Br)cc2C1=O | 2 | nt | 5 | -3 | nt | 0 | nt | nt
Cc1cccc2sc(=S)[nH]c12 | -11 | nt | -5 | -13 | nt | nt | nt | nt
COCCNC(=O)C1CCCN(Cc2cccc(C#N)c2)CC1 (configuration not stated) | -1 | nt | 1 | 2 | nt | nt | nt | nt
O=C1N(c2ccccc2)c2ccccc2[C@]12C[C@H](O)CO2 | 0 | nt | 8 | -1 | nt | nt | nt | nt
CC(C)C[C@H]1CN([C@@H](CC(C)C)CN2CCCC2CN2C(=S)NC[C@@H]2Cc2ccccc2)C(=S)N1CCc1ccccc1 (some centres not stated) | 5 | nt | -6 | 11 | nt | nt | nt | nt
CCCCCCCCSC1=CC(=O)C(OC)=C(OC)C1=O | -3 | nt | 65* | 114* | nt | 9 | 100* | 104*
C[C@@H]1CC=C[C@H]2[C@H]1C(=O)N(Cc1ccccc1)[C@H]2c1ccc(F)c(-c2ccc(N(C)C)cc2)c1 | -13 | 20 | -3 | -7 | nt | -8 | nt | nt
c1cn2c(-c3ccoc3)cncc2n1 | -10 | nt | 23* | -4 | nt | nt | 34* | 35*
O=C(Nc1ccc(-c2nc3ncccc3o2)cc1)c1ccco1 | -2 | 20 | 6 | 3 | 2 | 2 | nt | nt
SMILES | NOD2-RIPK2 inh | Beta2AR agonist | ABHD5 PLIN5 PPI | Granule exo inh | TLR4 MyD88 comp | TLR9-MyD88 inh | ABHD5-PLIN5 conf | HNF4 split-luc
CCC(=O)N/N=C/c1ccc(-c2ccc([N+](=O)[O-])cc2)o1 | -2 | -13 | 4 | 2 | -2 | 4 | nt | nt
CC(C(Sc1ccccc1N)c1ccccc1)[N+](=O)[O-] (configuration not stated) | -5 | 33 | 27* | 21 | nt | -10 | 63* | 77*
CC1C(=O)N(Cc2cn(Cc3ccco3)nn2)CCS(=O)(=O)N1Cc1ccc(-c2ccc(F)cc2Cl)cc1 (configuration not stated) | 2 | nt | 13 | 2 | nt | nt | nt | nt
COc1ccc(-n2c(O)c(/C=C3\C=Nc4ccccc43)c(=O)[nH]c2=O)cc1 | 4 | 3 | 31* | 29 | nt | -3 | 11 | 24*
COc1ccc(C(C(=O)NC2CCCC2)n2c(CSCCOc3ccccc3)nc3ccccc32)cc1 (configuration not stated) | -11 | nt | 9 | 11 | nt | nt | nt | nt
COc1ccc(C(C(=O)Nc2ccc3c(c2)OCCO3)n2c(=O)c(-c3ccco3)nc3ccccc32)cc1 (configuration not stated) | 6 | nt | 78* | 1 | nt | nt | 38* | 2
Cc1cc(SCC(=O)NC(=O)NCc2ccco2)nc2c(C)cccc12 | 11 | 5 | 40* | 2 | -1 | -8 | 27* | 38*
C=C1C(=O)[C@@]23[C@H](O)C[C@@H]4C(C)(C)CC[C@H](O)[C@@]4(C)[C@@H]2CC[C@@H]1[C@H]3O | 20 | 46* | 53* | 0 | -4 | -6 | 85* | 78*
O=C(C#Cc1ccccc1)c1ccccc1 | 11 | nt | 25* | 7 | nt | 13 | 78* | 107*
COc1ccccc1C(=O)N/N=C(\C)CC(=O)Nc1ccccc1NC(C)=O | -10 | 18 | 10 | -2 | nt | -2 | nt | nt
N#Cc1c(-c2ccc(Cl)cc2)n(O)c2ccccc12 | 3 | 21 | -8 | 16 | nt | -7 | nt | nt
CCOC1CCCc2oc(-c3ccsc3)c(-c3cnc(OC)nc3)c21 (configuration not stated) | -8 | nt | -4 | -3 | nt | nt | nt | nt
